# Measurements reported in PubChem BioAssay AID596 (National Center for Advancing Translational Sciences (NCATS), 2007).
# The campaign covered roughly 71,000 compounds. About 1,400 (2%) were called active. Roughly 3% stayed inconclusive and do not appear here. The entries come from a sample that favours actives as a whole. Unmarked numbers belong to inactive results. The call rests on the fitted dose curve; in most records, active means well fitted curve in the direction sought with a large enough effect; inconclusive means small, poorly fitted or top-dose-only effect; inactive means no such curve, though single readings can be large or run the other way.
# Biological target: Microtubule-associated protein tau (Homo sapiens) (UniProt P10636)
# Sequence (P10636 whole entry, looked up): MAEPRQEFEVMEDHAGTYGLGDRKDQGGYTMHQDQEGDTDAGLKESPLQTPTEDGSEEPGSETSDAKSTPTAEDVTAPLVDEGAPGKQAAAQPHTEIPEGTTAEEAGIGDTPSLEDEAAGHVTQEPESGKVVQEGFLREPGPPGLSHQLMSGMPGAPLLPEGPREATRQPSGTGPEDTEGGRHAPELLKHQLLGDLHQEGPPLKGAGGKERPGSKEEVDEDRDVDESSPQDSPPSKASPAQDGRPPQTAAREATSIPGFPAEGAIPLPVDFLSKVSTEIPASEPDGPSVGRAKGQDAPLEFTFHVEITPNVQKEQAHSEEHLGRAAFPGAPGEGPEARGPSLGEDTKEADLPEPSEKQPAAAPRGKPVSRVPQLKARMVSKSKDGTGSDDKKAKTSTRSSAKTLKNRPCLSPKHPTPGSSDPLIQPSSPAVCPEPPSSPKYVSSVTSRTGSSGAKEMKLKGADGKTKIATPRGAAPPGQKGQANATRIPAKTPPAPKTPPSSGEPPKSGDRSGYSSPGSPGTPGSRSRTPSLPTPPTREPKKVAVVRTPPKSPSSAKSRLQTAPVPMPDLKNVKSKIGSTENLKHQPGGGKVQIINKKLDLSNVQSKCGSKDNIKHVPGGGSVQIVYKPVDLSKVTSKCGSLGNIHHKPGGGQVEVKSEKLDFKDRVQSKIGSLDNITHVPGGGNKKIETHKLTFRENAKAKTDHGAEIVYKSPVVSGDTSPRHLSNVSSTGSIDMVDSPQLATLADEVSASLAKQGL
# Test: qHTS Assay for Tau Filament Binding;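 further: actives lower thioflavin S fluorescence by blocking filaments or displacing dye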
# Conditions: recombinant tau filaments, thioflavin S fluorescence, 15 h, filaments grown with octadecylsulfate alongside compound; series mostly up to 57.1 µM; activity change, negative = inhibition: at the top concentration
# Method in brief: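 Recombinant tau protein (human, 1 uM final) plus 30 uM ODS in HEPES pH 7.4 with NaCl, DTT and thioflavine S. Compound present from the start; fluorescence at 510 nm after 15 h, 37 C.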
# On the % scale 0 is the no-effect control and ±100 the full control effect; potency means the concentration at half of the fitted maximal effect.
SMILES,"activity change, negative = inhibition",Potency
Oc1ccc(-c2csc(Nc3cccnc3)n2)cc1,-0.1%,–
C/C=C/C=C/C(=O)O,-9.3%,–
COC(=O)c1cnn2c(C(F)(F)F)cc(-c3ccco3)nc12,–,15.8 µM (active)
O=C(O)/C(=C/c1c(C(=O)O)[nH]c2cc(Cl)cc(Cl)c12)c1ccccc1,-6.4%,–
CC(C)CNS(=O)(=O)c1ccc(OCC(=O)Nc2ccc3c(c2)OCO3)c(Cl)c1,101%,–
CC(C)[C@H](CO)Nc1nc(Nc2cc(N)cc(Cl)c2)c2ncn(C(C)C)c2n1,–,31.6 µM (active)
O=C(Cn1cnc2c(nnn2Cc2ccc(F)cc2)c1=O)NCc1ccc2c(c1)OCO2,7.3%,–
CCCCCCc1ccc(O)cc1O,-23.7%,–
O=C(O)[C@H](CCc1ccccn1)c1ccccc1,-5.3% [at 11.4 µM],–
CC(=O)OCCC(C)C,-0.1%,–
O=C(C(Cc1ccccc1)n1cccc1)N1CCN(C2CCCCC2)CC1 (stereo not given),-11.5%,–
CCSc1ncnc2c(C#N)c3n(c12)CCCCC3,11.1%,–
CCCC1CC(C)(C(=O)Cn2[nH]c(=O)ccc2=O)OC1=O (stereo not given),0%,–
COC(=O)C1=C(C)NC(=O)NC1/C=C/c1ccccc1 (stereo not given),11.1%,–
O=c1cc(-c2ccc(O)c(O)c2)oc2cccc(O)c12,–,39.8 µM (active)
COc1ccc(OC)c(Nc2nc(-c3ccc(O)c(O)c3)cs2)c1,–,20 µM (active)
Cn1c(=O)c(CCc2ccccc2)nc2cnc(Nc3ccccc3)nc21,102%,–
COCC(C)NC(=O)c1ccc(Cl)c(Cl)c1 (stereo not given),6.1%,–
O=C(O)CCCCC(=O)O,0%,–
COC(=O)[C@@]1(Cc2ccc(F)cc2)[C@@H]2[C@@H](CC(=O)[C@H]2CC(=O)C(=O)N2CCCC2)CN1C(=O)c1ccccc1,-4.8%,–
O=C(O)c1nccnc1C(=O)Nc1ccc(Br)cn1,-1.2%,–
O=C(CSc1nnc(-c2cccnc2)n1Cc1ccco1)c1ccc(Cl)cc1,1.3%,–
COc1cccc(Cn2c(=O)cnc3cncnc32)c1,-17.1%,–
CN1CCN(c2ncc3nc(-c4ccc(Cl)cc4)c(=O)n(-c4ccccc4)c3n2)CC1,220%,–

SMILES,"activity change, negative = inhibition",Potency
COc1cc(Br)cc(/C=N/c2ncn[nH]2)c1O,–,1.58 µM (active)
CCCC(=O)Nc1cc(OCC)c(NC(=O)NC2CCCCC2)cc1OCC,0.7%,–
COC(=O)c1[nH]c2ccccc2c1NS(=O)(=O)c1ccc(OC)cc1OC,0.1%,–
Cc1noc(C)c1-c1cc(NCc2cccnc2)ncn1,5.5%,–
Cc1c(C)c2c(c(C)c1O)CC[C@@](C)(CN1CCN(c3cc(N4CCCC4)nc(N4CCCC4)n3)CC1)O2,–,12.6 µM (active)
CC(=O)N1[C@H](C)C=C[C@]1(Cc1ccccc1)C(=O)NCc1ccccn1,0.2%,–
COc1ccccc1-c1nc(NCc2cccs2)c2ccccc2n1,–,2.51 µM (active)
Cc1ccccc1C(=O)O,1%,–
O=c1c(CCc2ccccc2)nc2cnc(N3CCNCC3)nc2n1Cc1cccs1,19.3%,–
C1CCC2OC2C1 (stereo not given),2.7%,–
Cc1ccnc(SCCn2c(N(C)Cc3ccccc3)nc3c2c(=O)n(C)c(=O)n3C)n1,0.1%,–
COc1ccc(CCNC(=O)CCCCn2c(=O)[nH]c3ccccc3c2=O)cc1OC,-0.2%,–
O=C(O)CC(C(=O)O)C(CC(=O)O)C(=O)O (stereo not given),-2.3%,–
COc1ccccc1-c1nc(NCCNC(C)=O)c2ccccc2n1,-3.8%,–
Cc1cccc(OCC(O)Cn2c(=N)n(CCN3CCOCC3)c3ccccc32)c1 (stereo not given),16%,–
O=C1c2ccccc2C(O)N1Cc1ccccc1 (stereo not given),2.9%,–
Cc1ccccc1NC(=O)c1ccccc1,0.4%,–
CC(C)(C)[Si](OCC[C@@H]1C[C@@]1(C)[C@@H](NP(=O)(c1ccccc1)c1ccccc1)c1ccccc1)(c1ccccc1)c1ccccc1,-2.3%,–
O=C(Cl)c1ccccc1[N+](=O)[O-],8%,–
CCCS(=O)(=O)Nc1c(C(=O)O)[nH]c2ccccc12,–,25.1 µM (active)
CCOC(=O)c1cn(CC(=O)Nc2ccc(C(C)C)cc2)nn1,-18%,–
CCCC[C@@H]1C[C@H]1C(NC(=O)c1ccco1)c1ccc(C(=O)OC)cc1 (stereo not given in full),8.7%,–
COCCn1c(=O)[nH]c2cc(C(=O)NCc3cccnc3)ccc2c1=O,6.2%,–
c1ccc(CSc2nnc(-c3ccco3)n2Cc2ccccc2)cc1,6.8%,–

SMILES,"activity change, negative = inhibition",Potency
CCSC1=C(C#N)C(=O)n2c1cc1c2CCCC1,–,25.1 µM (active)
CCc1ccc(N(CC)c2ncnc3nc[nH]c23)cc1,14.7%,–
O=c1c(CCc2ccccc2)nc2cncnc2n1C1CC1,-4.1%,–
O=C1CCCc2c1[nH]c1ccc(Br)cc21,33.9%,–
N=C(CC(=O)Nc1ccccn1)c1ccccc1,-2.3% [at 11.4 µM],–
CCCCn1c(SCC(=O)NCC2CCCO2)nc2ccc(N3CCOCC3)cc2c1=O (stereo not given),–,15.8 µM (active)
CNc1ncnc2ccc(-c3cccc(NS(C)(=O)=O)c3)cc12,-8.5%,–
COc1ccc(NC(=O)c2ccc(OC)cc2)cc1,8.2%,–
Cn1cccc1C(=O)N1CCC2(CC1)CN(c1cccc(-c3ccccc3)c1)C2,-8.2%,–
O=C(NCCN1CCOCC1)[C@H](Cc1ccccc1)N1C(=O)c2ccccc2C1=O,-0.8%,–
CCS(=O)(=O)N(C)[C@@H]1c2cc(C#N)ccc2OC(C)(C)[C@H]1O,–,39.8 µM (active)
Cc1nc2c(c(=O)n1Cc1ccco1)c1nc3ccccc3nc1n2Cc1ccccc1,–,15.8 µM (active)
CC/C=C/C/C=C/C/C=C/CCCCCCCC(=O)OCC,-12.2%,–
CC(=O)CC(C)C,-8.5%,–
CN(C)CCSc1nc(N)c2c3c(sc2n1)COC(C)(C)C3,–,12.6 µM (active)
O=c1c2ccccc2oc2nc(C3CCCCC3)n(Cc3ccco3)c(=O)c12,-13.1%,–
Cc1ccc2c(NC(=O)C3CC3)cccc2n1,-1.6%,–
C=CCOC(=O)c1ccccc1C(=O)OCC=C,3.3%,–
Cc1cccn2c(=O)c3cc(C#N)c(=O)n(CCCN4CCOCC4)c3nc12,2.6%,–
CCOC(=O)CSc1nnc(NC(=O)c2cccc(S(=O)(=O)N3CCCCC3)c2)s1,5.8%,–
COc1ccccc1NC(=O)C1=C(C)NC2=C(C(=O)CCC2)C1c1ccc(C)o1 (stereo not given),0.5%,–
CCOC(=O)c1ccn(-c2nc(-c3ccco3)cc(C(F)(F)F)n2)n1,-22.9%,–
